Compound activity deposited in PubChem by National Center for Advancing Translational Sciences (NCATS).
A selection: hits, their analogues and other compounds. The true share with any hit is near 7.3%.
Rab9 promoter act – activators of Rab9 promoter; Huh7 Rab9 promoter-luciferase reporter, luminescence, 24 h; Potency, µM (series often up to 9.22 µM), for inactives: at the top dose activation, negative = inhibition, most hits filed as activators; 320,000 compounds, 2.8% hits; also: % of control where 0% means no effect; nearly all actives have a fitted effect of over 60% in size
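Quantitative HTS format; Huh7 Rab9-luciferase reporter cells (1500/well) receive compound 2 h post-plating, incubate 24 h at 37 °C, then get luciferase reagent for 10 min before luminescence reading.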
FLuc counter – counter-screen for miR-21 project: firefly luciferase inhibitors or activators. AID 588342. 360,000 compounds, 6.9% hits. P08659. purified FLuc, Km substrates, luminescence inhibition. Potency, µM (highest dose often 57.5 µM), inactives show at the top dose activity change, negative = inhibition, hits mostly inhibitors;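 also: plate controls were vehicle for no effect and reference inhibitor for full effect; nearly all actives have a fitted effect of over 55% in size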
Target sequence (P08659 whole entry, looked up): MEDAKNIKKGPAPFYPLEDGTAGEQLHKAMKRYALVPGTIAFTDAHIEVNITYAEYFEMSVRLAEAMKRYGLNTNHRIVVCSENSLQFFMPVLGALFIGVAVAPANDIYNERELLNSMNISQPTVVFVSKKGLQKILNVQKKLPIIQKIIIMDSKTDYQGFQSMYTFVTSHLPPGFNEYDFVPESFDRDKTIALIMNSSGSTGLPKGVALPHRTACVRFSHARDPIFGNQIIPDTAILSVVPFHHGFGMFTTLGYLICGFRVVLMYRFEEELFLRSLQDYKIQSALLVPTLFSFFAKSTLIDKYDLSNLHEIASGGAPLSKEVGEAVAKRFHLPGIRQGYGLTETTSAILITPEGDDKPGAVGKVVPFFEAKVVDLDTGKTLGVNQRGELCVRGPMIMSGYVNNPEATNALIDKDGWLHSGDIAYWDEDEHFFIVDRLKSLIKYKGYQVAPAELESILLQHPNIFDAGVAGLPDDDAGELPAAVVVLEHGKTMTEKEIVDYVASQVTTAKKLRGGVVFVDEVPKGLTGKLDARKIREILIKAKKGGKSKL
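Purified P. pyralis luciferase, 10 nM final, with Km-level 10 uM D-luciferin and 10 uM ATP in 50 mM Tris acetate pH 7.5, 10 mM Mg acetate, 0.01% Tween-20, 0.05% BSA; 6-point qHTS titration about 60 µM downward; luminescence read.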
KinaseGlo FLuc – Kinase-Glo luciferase inhibition (counter-screen) | Q27757 | Kinase-Glo luciferase, ATP luminescence, 8 min | Potency, µM (series often up to 38.3 µM), for inactives: at the top dose activity change, negative = inhibition, actives largely listed as inhibitors | 200,000 compounds, 0.28% hits; also: % is scaled to controls: 0 for no effect and ±100 for the full control effect; nearly all actives have a fitted effect of over 60% in size
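Compounds were added to a substrate mix at pH 7.2 (50 mM imidazole, 10 uM ATP, within the enzyme's linear range), followed by Kinase-Glo detection reagent; luminescence was measured after 8 minutes at ambient temperature.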
ELG1 genotoxic – genotoxicity induction in ELG1-luciferase HEK293T cells. HEK293T ELG1-luciferase reporter, luminescence, 16 h. Potency, µM (series often up to 46 µM), for the others: at the top dose activity change, positive = activation, actives largely listed as activators. 330,000 compounds, 1.3% hits. AID 504466; also: % of control where 0% means no effect; nearly all actives have a fitted effect of over 60% in size
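Luminescence read-out: rising ELG1-luciferase signal, reflecting elevated ELG1 protein under genetic stress, flags genotoxic compounds. Cells were treated for 16 hr at 37 °C before ONE-Glo detection.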
NPC1 prom act – NPC1 promoter activation | 320,000 compounds, 2.4% hits | Potency, µM (titrated, usually from 9.22 µM), for inactives: at the top dose activation, actives largely listed as activators | AID 485313 | Huh7 NPC1 promoter luciferase reporter, 24 h; also: % of control where 0% means no effect; nearly all actives have a fitted effect of over 60% in size
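Stably transfected Huh7 (NPC1 promoter→luciferase), 1500 cells/well in Opti-MEM + 10% FBS, 2 h settle, then compound 24 h at 37 °C. Luminescence after 10 min with Amplite reagent.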
SMN2 splice enh – enhancers of SMN2 splice variant expression | HEK293 SMN2-luciferase splicing reporter, luminescence, 30-36 h | Potency, µM (series often up to 46.1 µM), without a hit: at the highest dose activity change, positive = activation, most hits filed as activators | 210,000 compounds, 2.8% hits | AID 1458; also: % of control where 0% means no effect; nearly all actives have a fitted effect of over 55% in size
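HEK293 cells carry an SMN2 […]–luciferase reporter in which exon 7 inclusion puts luciferase in frame. Cells were plated 10-12 h before compound addition, then incubated 30-36 h at 37C. ONE-Glo luminescence was read; sodium butyrate at 4.5 mM final served as control.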
An asterisk follows results filed as active; u = inconclusive; x = no result given; [ ] = remark or other dose. Calls follow the shape of the dose curve; as a rule, active = well fitted curve in the direction sought with a large enough effect; inconclusive = small, poorly fitted or top-dose-only effect, or another doubt; inactive = no such curve, though single readings can be large; an effect the other way counts as inactive or inconclusive. Potency is read from the fitted curve at half-maximal effect.

SMILES | Rab9 promoter act | FLuc counter | KinaseGlo FLuc | ELG1 genotoxic | NPC1 prom act | SMN2 splice enh
O=C(O)c1cccc(N/N=C/c2ccc(OC(F)(F)F)cc2)c1 | 0.032µM* | 0.067µM* | x | u | u | x
CC(OC(=O)c1cc(O)c2ccccc2c1O)C(=O)Nc1ccc(C(N)=O)cc1 (centres undefined) | 21% | 8.5µM* | x | 10% | 10% | x
O=C(NC(=S)Nc1ccc2c(c1)OCCO2)c1ccc(F)cc1Cl | 27% | 13µM* | -1% | u | 25% | 13µM*
O=C(O)CCC(=O)Nc1ccc(C(=O)OC2CCCCC2)cc1 | -7% | 13µM* | 2% | 0% | -4% | -15%
C=C1C[C@@]23CC[C@H]4[C@@](C)(CCC[C@@]4(C)C(=O)O)[C@@H]2CC[C@]1(O)C3 | -5%[46.1 µM] | x | x | x | -2%[46.1 µM] | x
Cc1ccc2nc(NC(=O)CN3C(=O)NC4(CCCC4)C3=O)sc2c1 | -3% | 9.5µM* | x | 0% | -6% | x
Cc1ccc(NC(=O)c2ncn[nH]2)cc1 | 2% | 17µM* | -1% | 8% | 10% | 15%
CCOc1ccc(NC(=O)c2nnn(CC(=O)Nc3ccccc3OC)c2N)cc1 | 19% | 2.7µM* | -2% | 6% | 18% | -1%
CC(C)c1ccccc1NC(=O)CN1C(=O)c2cccc3cccc1c23 | x | 1% | x | x | x | -20%
CCCC(=O)Nc1cccc(-c2cn3cccnc3n2)c1 | -4% | -19% | 0% | 9% | 4% | 7%
COc1cccc(Nc2ccc3cc(S(=O)(=O)N4CCC(C)CC4)ccc3n2)c1 | x | -1% | x | x | x | x
COc1ccc2nc(NC(=O)CSc3nc(C)cc(C)n3)sc2c1 | -1% | -20% | 8% | -4% | -1% | -24%
O=C(Nc1nnc(SCc2ccc(F)cc2)s1)C1=COCCO1 | 19% | -17% | x | 1% | 13% | x
O=C(/C(=C\c1ccccc1)c1nc2ccccc2[nH]1)c1ccc(Cl)cc1 | u | -3% | 1% | u | 2.8µM* | -84%
NCCc1nc(-c2nc(C(=O)O)cs2)cs1 | x | x | 0%[7.66 µM] | x | x | -7%[9.22 µM]
Oc1ccc(-c2cccc(-c3ccc(O)cc3)n2)cc1 | 27% | 17µM* | 0% | 11% | -3% | u
Cc1cc(Nc2nc3ccccc3[nH]c2=O)n(-c2ccccc2)n1 | 1% | 2% | 0% | 21µM* | 0% | 13µM*
CN(C)c1ccc(CNC(=O)c2cccc(NC(=O)N3CCSc4ncccc43)c2)cc1 | x | 0% | x | x | x | x
Cc1cc(OCCn2c(CCNC(=O)C3CCCCC3)nc3ccccc32)ccc1Cl | x | -7% | x | x | x | -6%
O=C(CCc1nnc(-c2ccccc2)o1)NC1CCCCC1 | u | 17µM* | 1% | u | 30% | x
Oc1ccccc1/C=N/Nc1ccnc(SCc2ccccc2)n1 | -41% | 1% | -3% | -1% | -4% | 2%
CCCc1cc(=O)[nH]c(Nc2ccc(C)c(O)c2)n1 | x | -8% | x | x | x | -10%
COc1ccc(-c2cc(C)no2)cc1S(=O)(=O)Nc1c(C)cc(C)cc1C | x | -1% | x | x | x | x
CCC(=O)n1nc(-c2ccc(Cl)cc2)nc1NCc1ccccc1 | u | -2% | 0% | 21µM* | 18% | 11%
O=C(Cn1cnc2ccccc2c1=O)c1ccc2c(c1)OCCO2 | 1.3µM* | 6µM* | 0% | u | 2µM* | 11µM*
SMILES | Rab9 promoter act | FLuc counter | KinaseGlo FLuc | ELG1 genotoxic | NPC1 prom act | SMN2 splice enh
S=C(Nc1ccc(Br)cc1)N1CCCC1 | 3% | 15µM* | -2% | 12% | 16% | 8.9µM*
COC(=O)c1ccc2nc(Nc3nc4c(F)cc(F)cc4s3)sc2c1 | -25% | 5.4µM* | 1% | u | -16% | -85%
Oc1ccc(C=Nc2ccccc2-c2nc3ccccc3[nH]2)c(O)c1 | u | 4.8µM* | -1% | u | u | 14µM*
O=C(NC(=S)Nc1ccccn1)c1ccc([N+](=O)[O-])cc1 | 1µM* | 5.4µM* | 0% | u | 2µM* | 2.8µM*
CC(C)Sc1ncc(Cl)c(C(=O)Nc2ccc(S(=O)(=O)N3CCCCC3C)cc2)n1 (centres undefined) | x | 1% | x | x | x | 46%
O=C(NCC1CCCO1)c1ccc2nc(N3CCCCC3)sc2c1 (centres undefined) | u | 17µM* | -3% | u | 2µM* | 0%
CN1C(=O)S/C(=C/c2cccnc2)C1=O | 3% | 2% | 3% | 3% | -2% | 3%
COC(=O)c1cc(NC(=O)Nc2ccccc2)ccc1Cl | 19% | 15µM* | -6% | -3% | 0% | u
Cc1cccc(OCc2nc(CC(=O)Nc3ccc(Cl)cc3)cs2)c1 | x | -6% | x | x | x | x
O=C(c1ccc([N+](=O)[O-])cc1)N1c2ncnn2C2(CCCCC2)[C@@H]2CCCC[C@@H]21 | x | 2% | x | x | x | x
O=C(CN(c1cccc(Br)c1)S(=O)(=O)c1ccccc1)N1CCc2ccccc2C1 | x | -4% | x | x | x | -38%
COc1ccc(C(O)c2ncc(C(F)(F)F)cc2Cl)cc1 (centres undefined) | -3% | 1% | x | 0% | 2% | x
Cc1ccc(-c2nc(NCc3ccco3)n(S(C)(=O)=O)n2)cc1 | 11% | x | 3% | -10% | 15% | u
Cc1ccc(C(=O)ONc2ccc(N=O)cc2)cc1 | -1% | 0.03µM* | 13µM* | -3% | 1% | -8%
COc1ccc(NC(=O)c2ccc(S(=O)(=O)N(C)C)cc2)cc1 | 1% | -18% | -1% | 3% | -4% | x
COc1cc2nc(SCC(=O)Nc3ccccc3C)n3nc(CCn4c(C)nc5ccccc54)nc3c2cc1OC | x | -5% | x | x | x | -2%
CCCNC(=O)C1CC(=O)N(c2ccc(OCc3ccc(F)cc3)cc2)C1 (centres undefined) | 0.89µM* | 4.8µM* | x | 6.5µM* | 0.63µM* | x
CC(C)C(=O)Nc1nc2ccc(S(C)(=O)=O)cc2s1 | 18% | u | -1% | -2% | 14% | 27%
COc1ccc(OC)c(S(=O)(=O)N2CCC(c3ccncc3)CC2)c1 | x | -5% | x | x | x | x
N#Cc1c(NC(=O)c2nc3ncccn3n2)sc2c1CCCCC2 | 4.5µM* | 13µM* | -7% | 2.3µM* | 1.8µM* | 7.9µM*
Oc1ccc(/C(Cc2ccc3ccccc3n2)=N\Nc2ccccc2)c(O)c1 | u | u | x | u | 1% | x
O=C(O)c1cccc(Nc2ncnc3c2cnn3-c2ccccc2)c1 | 3.2µM* | 2.1µM* | -4% | u | 1.3µM* | 13µM*
Cc1occc1C(=O)N/N=C/c1c[nH]c2ccccc12 | u | 13µM* | -6% | u | u | 5%
O=C(/C=C/NNC(=O)c1ccccc1O)c1ccccc1 | 14% | 19µM* | x | 4% | 18% | x
Cc1cc(NS(=O)(=O)c2ccc(NC(=O)c3ccc([N+](=O)[O-])s3)cc2)nc(C)n1 | x | x | x | -4% | x | x
